Drawing on PubChem BioAssay (NCI), this text covers growth for 15 molecules.

Values joined by “and” are separate entries in the source; they are usually repeats but may differ in a detail not shown here. Equal values may be shown once. Compounds without any hit were thinned out: in the full panel of roughly 83,000, 20% have a hit.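 In brief: 96-well plates, 48 h treatment, single concentration, percent growth endpoint.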 Unmarked numbers belong to inactive results. Active and inactive are the calls of the source. Rule for the calls: active = growth percent below 10; inactive = the rest.

The test system of the experiment is HL-60(TB) leukemia. The experiment can be described thus: NCI-60 one-dose screen, 48 h (100 = growth as untreated, 0 = no growth, -100 = all killed). The settings on record: 10 µM unless noted.
Turning to `CC1=C(CCC(C)N(C)Cc2ccc(OCCCN3CCCC3)cc2)C(C)(C)CCC1` (stereo not given), the growth was 24.6%.

For the molecule `NS(=O)(=O)OCC1OC(n2cnc3cncnc32)C(O)C1O` (stereo not given), the growth is 37.8% [0.1 µM] and 27.5% [0.1 µM].

`CCOC(=O)c1cc(C(=O)c2cc(OC)c(OC)c(OC)c2)n2ccc(-c3ccncc3)cc12`: the growth is 65%.

Regarding `NC(=S)c1csc(CCNC(=O)c2ccccc2)n1`, the growth is 89%.

Regarding `CC(=O)C1CCC2C3CC=C4CC(SC(=N)N)CCC4(C)C3CCC12C` (stereo not given), the growth was -17.6% (active).

Take `Cc1ccc(C2CC(c3ccc(Nc4nc(NCCO)nc(NCCO)n4)cc3)=NN2c2ccc(Cl)cc2)cc1` (stereo not given): the growth is 80.7%.

As to `COC(=O)c1c2c(c(C)[n+]([O-])c1C)C(=O)C(NCc1ccc(O)cc1)=CC2=O`, the growth was -8.85% (active).

`O=C(O)c1ccc(-n2cc(/C=N/Nc3ccc(F)cc3)c(-c3cc4ccccc4oc3=O)n2)cc1`: the growth is 6.08% (active).

Take `C#CCn1cc(C=C2C(=O)NC(=S)NC2=O)c2cc(Cl)ccc21`: the growth was -4.45% (active).

As to `CC(C)(C)n1cc(-c2ccnc(NCCNS(=O)(=O)c3cccc(F)c3)c2)c(-c2ccccc2)n1`, the growth is 73.5%.

Consider `CC(C)n1cnc2c(=S)nc[nH]c21`, for which the growth is 141%.

For the molecule `CCCCOC1NC(=O)NC(=O)C1(F)C(=O)OCC` (stereo not given), the growth was 63.5%.

Consider `O=C(N/N=C/c1cccnc1)c1ccccc1Nc1cccc(C(F)(F)F)c1`, for which the growth is 64.8%.

Turning to `C=C(C(N)=O)C(N)C(=O)O` (stereo not given), the growth is 104%.

On to `CC(=O)Oc1ccc(C2(c3ccc(OC(C)=O)cc3)C(=O)Nc3ccccc32)cc1`, for which the growth is 75.5% and 119%.
